This passage reports binding signal results from PMC7862700, “An all-to-all approach to the identification of sequence-specific readers for epigenetic DNA modifications on cytosine”.

Experiment in all cases: DAPPL (digital affinity profiling via proximity ligation, sequencing); 10 mM Tris-HCl pH 7.5, 50 mM NaCl, 1 mM DTT, 4% glycerol, room temperature, 30 min; GST-TFs on glutathione beads, 16-mer random dsDNA library, 0.1% formaldehyde crosslink after washing; high values mean tight binding
Common to all, as to conditions: protein: recombinant; tags: N-terminal GST; dsDNA, one strand shown

The target of assay [1] is T1, ERG (Homo sapiens, UniProt P11308 1-479).
T1 sequence: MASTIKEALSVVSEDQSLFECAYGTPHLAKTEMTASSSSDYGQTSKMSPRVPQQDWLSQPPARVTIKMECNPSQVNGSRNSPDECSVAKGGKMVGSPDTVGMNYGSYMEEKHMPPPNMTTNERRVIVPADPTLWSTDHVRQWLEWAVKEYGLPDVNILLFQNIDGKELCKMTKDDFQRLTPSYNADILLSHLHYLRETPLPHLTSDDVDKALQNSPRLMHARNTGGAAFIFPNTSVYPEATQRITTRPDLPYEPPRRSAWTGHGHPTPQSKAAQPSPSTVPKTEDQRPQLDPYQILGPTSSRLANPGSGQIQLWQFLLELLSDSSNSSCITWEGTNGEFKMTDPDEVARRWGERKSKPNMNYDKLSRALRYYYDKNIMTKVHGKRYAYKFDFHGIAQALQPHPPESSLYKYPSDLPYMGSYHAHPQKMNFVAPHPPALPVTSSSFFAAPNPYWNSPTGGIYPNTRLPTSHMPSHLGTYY
The method, boiled down:
(§1)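 Sequencing on an Illumina NextSeq500 followed washing, crosslinking with 0.1% formaldehyde, proximity ligation (BsaI/T4 ligase, 1 h, 37 °C) and PCR amplification of pools that had been incubated for 30 min at room temperature with 200 nmole of a random double-stranded 16-mer DNA library in Tris/NaCl/DTT/glycerol buffer. Each pool held DNA-barcoded human transcription factors, expressed in yeast as GST fusions and captured on glutathione beads, plus a tag-only sample. Binding signal is a hexamer's read frequency for a factor divided by its frequency in the tag-only sample.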

For assay [2], the target named is ELF1 (Homo sapiens, UniProt P32519 1-619). An outline of the steps: as §1
Sequence of ELF1 (P32519 whole entry): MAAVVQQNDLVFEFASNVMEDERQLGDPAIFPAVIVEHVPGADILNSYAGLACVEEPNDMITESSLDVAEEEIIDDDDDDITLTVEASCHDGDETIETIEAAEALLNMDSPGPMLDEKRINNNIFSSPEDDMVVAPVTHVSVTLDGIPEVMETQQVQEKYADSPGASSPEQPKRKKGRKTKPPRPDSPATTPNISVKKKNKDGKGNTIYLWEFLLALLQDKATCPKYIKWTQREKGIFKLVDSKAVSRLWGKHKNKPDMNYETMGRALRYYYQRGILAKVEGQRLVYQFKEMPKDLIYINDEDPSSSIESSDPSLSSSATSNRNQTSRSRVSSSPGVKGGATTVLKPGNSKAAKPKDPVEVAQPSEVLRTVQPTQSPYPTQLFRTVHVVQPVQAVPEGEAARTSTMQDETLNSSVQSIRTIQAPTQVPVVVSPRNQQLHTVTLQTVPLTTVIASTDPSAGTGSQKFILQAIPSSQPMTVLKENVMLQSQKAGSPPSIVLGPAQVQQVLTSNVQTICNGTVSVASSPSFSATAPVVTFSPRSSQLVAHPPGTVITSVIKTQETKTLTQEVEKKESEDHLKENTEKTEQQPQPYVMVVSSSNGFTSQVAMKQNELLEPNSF
Assay [3] concerns the target ETV5 (Homo sapiens, UniProt P41161 1-510). An outline of the steps:
as §1

For assay [4], the target named is T2, SPIC (Homo sapiens, UniProt Q8N5J4 1-248).
T2 sequence: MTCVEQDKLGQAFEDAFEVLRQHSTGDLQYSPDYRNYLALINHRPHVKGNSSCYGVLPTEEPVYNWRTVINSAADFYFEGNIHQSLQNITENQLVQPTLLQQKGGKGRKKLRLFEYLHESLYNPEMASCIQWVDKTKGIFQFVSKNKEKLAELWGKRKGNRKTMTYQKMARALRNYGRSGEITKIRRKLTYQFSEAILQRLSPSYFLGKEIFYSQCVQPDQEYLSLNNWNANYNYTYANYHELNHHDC
The method, boiled down:
as §1

Assay [5] addresses ELF4 (Homo sapiens, UniProt Q99607 1-663). The method, boiled down:
as §1

In assay [6] the target is T3, ELF3 (Homo sapiens, UniProt P78545 1-371).
T3 sequence: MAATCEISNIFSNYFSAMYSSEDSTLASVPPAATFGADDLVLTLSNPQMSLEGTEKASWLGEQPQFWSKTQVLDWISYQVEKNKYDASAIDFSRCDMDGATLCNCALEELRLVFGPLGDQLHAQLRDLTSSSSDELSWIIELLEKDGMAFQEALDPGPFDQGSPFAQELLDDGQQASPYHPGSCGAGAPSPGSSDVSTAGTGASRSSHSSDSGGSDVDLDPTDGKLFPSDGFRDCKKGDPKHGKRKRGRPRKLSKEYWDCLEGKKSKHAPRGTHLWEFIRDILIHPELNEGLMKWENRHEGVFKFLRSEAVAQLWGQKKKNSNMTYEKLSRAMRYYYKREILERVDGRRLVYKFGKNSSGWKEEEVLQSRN
An outline of the steps:
as §1

The target of assay [7] is T4, ETV3L (Homo sapiens, UniProt Q6ZN32 1-361).
T4 sequence: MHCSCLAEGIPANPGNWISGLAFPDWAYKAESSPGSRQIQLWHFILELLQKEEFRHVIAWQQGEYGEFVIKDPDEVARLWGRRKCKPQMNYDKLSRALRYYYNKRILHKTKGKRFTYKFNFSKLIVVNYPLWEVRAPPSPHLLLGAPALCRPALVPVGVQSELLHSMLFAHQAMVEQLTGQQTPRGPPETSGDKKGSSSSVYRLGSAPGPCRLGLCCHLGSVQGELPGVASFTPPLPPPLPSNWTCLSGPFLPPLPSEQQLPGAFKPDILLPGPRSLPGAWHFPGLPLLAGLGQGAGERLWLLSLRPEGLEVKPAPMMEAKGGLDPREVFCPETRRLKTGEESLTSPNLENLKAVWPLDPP
The method, boiled down: as §1

Assay [8] has as its target T5, ETV7 (Homo sapiens, UniProt Q9Y603 1-341).
T5 sequence: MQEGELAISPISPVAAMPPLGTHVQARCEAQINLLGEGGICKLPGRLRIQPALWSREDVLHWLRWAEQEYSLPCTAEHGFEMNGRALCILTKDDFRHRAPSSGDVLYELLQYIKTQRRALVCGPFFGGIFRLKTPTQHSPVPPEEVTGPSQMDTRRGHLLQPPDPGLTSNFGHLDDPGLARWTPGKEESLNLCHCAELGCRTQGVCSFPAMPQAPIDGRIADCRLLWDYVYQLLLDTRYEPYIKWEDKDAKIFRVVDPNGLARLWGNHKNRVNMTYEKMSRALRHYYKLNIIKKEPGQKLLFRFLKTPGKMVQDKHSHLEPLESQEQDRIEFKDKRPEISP
The method, boiled down: as §1

The target in assay [9] is ETV6 (Homo sapiens, UniProt P41212 1-452). The method, boiled down:
as §1

For assay [10], the target named is T6, GABPA (Homo sapiens, UniProt Q06546 1-454).
T6 sequence: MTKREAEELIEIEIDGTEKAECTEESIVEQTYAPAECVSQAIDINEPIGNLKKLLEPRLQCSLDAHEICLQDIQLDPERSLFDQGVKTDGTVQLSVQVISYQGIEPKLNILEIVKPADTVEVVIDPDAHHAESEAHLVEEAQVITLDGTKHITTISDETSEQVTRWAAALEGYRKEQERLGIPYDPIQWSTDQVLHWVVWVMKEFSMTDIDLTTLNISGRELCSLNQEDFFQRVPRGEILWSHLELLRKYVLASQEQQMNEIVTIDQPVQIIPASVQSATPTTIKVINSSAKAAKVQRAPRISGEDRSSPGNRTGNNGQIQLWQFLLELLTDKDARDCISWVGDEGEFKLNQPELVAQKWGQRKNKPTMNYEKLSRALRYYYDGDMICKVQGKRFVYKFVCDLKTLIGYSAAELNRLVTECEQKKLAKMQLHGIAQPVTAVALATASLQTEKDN
The method, boiled down: as §1

For assay [11], the target named is T7, ELK4 (Homo sapiens, UniProt P28324-2 1-405).
T7 sequence: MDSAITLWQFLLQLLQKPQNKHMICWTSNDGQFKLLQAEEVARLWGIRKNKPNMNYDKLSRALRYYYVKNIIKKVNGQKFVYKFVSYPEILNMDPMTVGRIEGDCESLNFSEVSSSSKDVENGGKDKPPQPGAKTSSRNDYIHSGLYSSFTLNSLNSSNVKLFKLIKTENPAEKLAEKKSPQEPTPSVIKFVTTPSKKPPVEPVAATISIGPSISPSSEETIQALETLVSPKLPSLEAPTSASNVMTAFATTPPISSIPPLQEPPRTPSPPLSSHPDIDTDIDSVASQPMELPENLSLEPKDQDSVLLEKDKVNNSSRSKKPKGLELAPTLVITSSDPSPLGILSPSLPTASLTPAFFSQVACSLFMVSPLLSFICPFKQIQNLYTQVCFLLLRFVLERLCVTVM
The method, boiled down: as §1

Sequence of ETV5 (P41161 whole entry): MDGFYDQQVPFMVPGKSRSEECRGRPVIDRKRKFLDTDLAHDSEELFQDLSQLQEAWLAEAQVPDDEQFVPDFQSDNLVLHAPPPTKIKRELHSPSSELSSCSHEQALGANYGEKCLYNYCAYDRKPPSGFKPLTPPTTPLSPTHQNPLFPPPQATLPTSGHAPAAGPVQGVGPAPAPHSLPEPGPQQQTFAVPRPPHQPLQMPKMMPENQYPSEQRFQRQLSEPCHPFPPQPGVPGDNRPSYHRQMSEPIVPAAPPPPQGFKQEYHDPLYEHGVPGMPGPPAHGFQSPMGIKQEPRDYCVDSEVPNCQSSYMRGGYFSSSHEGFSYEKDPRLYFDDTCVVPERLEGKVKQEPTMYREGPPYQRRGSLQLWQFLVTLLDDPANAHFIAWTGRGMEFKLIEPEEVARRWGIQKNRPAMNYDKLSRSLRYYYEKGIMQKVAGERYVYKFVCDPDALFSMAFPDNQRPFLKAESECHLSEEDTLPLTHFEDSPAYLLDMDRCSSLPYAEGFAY
Sequence of ELF4 (Q99607 whole entry): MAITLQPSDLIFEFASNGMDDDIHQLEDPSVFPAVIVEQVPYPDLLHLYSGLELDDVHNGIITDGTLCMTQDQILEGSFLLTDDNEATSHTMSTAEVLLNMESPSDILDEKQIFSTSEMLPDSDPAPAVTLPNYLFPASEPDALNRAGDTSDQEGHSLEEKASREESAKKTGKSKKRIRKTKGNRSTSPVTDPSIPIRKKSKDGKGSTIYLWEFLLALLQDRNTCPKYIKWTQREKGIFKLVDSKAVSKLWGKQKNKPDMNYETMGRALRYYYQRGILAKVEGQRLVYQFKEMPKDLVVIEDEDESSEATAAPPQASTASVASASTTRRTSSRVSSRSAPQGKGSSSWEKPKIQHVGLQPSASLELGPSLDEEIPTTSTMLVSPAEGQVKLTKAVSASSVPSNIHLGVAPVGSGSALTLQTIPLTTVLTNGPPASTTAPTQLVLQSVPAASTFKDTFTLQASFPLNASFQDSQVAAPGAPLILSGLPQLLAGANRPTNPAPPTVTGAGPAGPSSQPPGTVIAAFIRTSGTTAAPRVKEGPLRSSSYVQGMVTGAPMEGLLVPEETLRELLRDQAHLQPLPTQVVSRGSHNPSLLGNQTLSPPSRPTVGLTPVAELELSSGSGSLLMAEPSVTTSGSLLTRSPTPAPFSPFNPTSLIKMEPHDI
Sequence of ETV6 (P41212 whole entry): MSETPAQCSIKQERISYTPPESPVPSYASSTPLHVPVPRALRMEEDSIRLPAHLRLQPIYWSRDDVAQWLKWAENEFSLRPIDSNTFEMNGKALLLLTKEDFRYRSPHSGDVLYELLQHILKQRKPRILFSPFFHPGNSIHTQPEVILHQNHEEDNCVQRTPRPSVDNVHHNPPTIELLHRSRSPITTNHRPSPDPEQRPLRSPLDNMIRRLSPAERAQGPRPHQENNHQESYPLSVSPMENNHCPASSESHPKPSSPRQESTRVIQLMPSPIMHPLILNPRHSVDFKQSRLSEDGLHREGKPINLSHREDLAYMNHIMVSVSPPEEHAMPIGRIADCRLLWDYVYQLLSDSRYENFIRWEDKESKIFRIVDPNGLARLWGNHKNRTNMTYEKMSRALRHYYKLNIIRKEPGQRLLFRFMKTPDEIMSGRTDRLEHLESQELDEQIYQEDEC

Turning to ACTCAG, the binding signal is 1.06 fold enrichment (6-mer frequency, TF over GST control) in assay [1]; 1.07 fold enrichment (6-mer frequency, TF over GST control) in assay [2]; 1.03 fold enrichment (6-mer frequency, TF over GST control) in assay [3]; 1.11 fold enrichment (6-mer frequency, TF over GST control) in assay [4]; 1.08 fold enrichment (6-mer frequency, TF over GST control) in assay [5]; 1.02 fold enrichment (6-mer frequency, TF over GST control) in assay [6]. Further, the binding signal is 1.01 fold enrichment (6-mer frequency, TF over GST control) in assay [7]; 1.05 fold enrichment (6-mer frequency, TF over GST control) in assay [8]; 1.05 fold enrichment (6-mer frequency, TF over GST control) in assay [9].
For the sequence ACGCTC, the binding signal was 1.05 fold enrichment (6-mer frequency, TF over GST control) in assay [10]; 1.01 fold enrichment (6-mer frequency, TF over GST control) in assay [1]; 1.07 fold enrichment (6-mer frequency, TF over GST control) in [2]; 1.01 fold enrichment (6-mer frequency, TF over GST control) in assay [3]; 1 fold enrichment (6-mer frequency, TF over GST control) in assay [4]; 1.08 fold enrichment (6-mer frequency, TF over GST control) in [5]. Further, the binding signal in assay [11] was 1.01 fold enrichment (6-mer frequency, TF over GST control).
